Screening data (PubChem BioAssay)
m5-HT2A agonist: mouse Htr2a agonists via beta-arrestin recruitment, primary screen, cell-based, luminescence. CHO-K1 mHTR2A beta-arrestin complementation; percent of 30 µM serotonin response. activation, % at 7.6 µM. 360,000 compounds, 0.66% hits. AID 624169, 2012;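 active means activation above a run cutoff, the mean activation of all tested compounds plus 3 SD, cut at about 14% in these data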
Target sequence (P35363 whole entry, looked up): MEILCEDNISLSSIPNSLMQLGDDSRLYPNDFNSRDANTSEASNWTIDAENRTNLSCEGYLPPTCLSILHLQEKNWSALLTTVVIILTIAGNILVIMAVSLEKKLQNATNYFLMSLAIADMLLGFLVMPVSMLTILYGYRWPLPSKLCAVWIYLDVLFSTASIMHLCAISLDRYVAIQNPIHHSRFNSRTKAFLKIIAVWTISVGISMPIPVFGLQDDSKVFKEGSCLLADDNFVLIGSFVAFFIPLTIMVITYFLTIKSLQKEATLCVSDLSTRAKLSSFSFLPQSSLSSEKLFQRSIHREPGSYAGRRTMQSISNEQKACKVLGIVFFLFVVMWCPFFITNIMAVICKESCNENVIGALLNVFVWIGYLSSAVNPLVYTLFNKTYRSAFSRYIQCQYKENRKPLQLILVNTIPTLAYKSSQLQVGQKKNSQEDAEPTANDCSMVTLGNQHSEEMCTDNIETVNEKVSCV
MsrA inhibitor: bovine MsrA enzyme inhibitors, primary screen, biochemical, absorbance, HTS | inhibition, % at 15.5 µM | 360,000 compounds, 0.75% hits | purified bovine MsrA, absorbance read-out | Methionine sulfoxide reductase A (Bos taurus); in the data active means inhibition above about 4.5%
MsrA act: bovine MsrA enzyme activators, primary screen, biochemical, absorbance, HTS; activation, % at 10.6 µM; 360,000 compounds, 0.3% hits; Methionine sulfoxide reductase A (Bos taurus); purified bovine MsrA, absorbance read-out; in the data active means activation above about 7.5%
NPR1 activator: GC-A stimulated cGMP production enhancers – HEK293 GC-A cells, cGMP TR-FRET, EC30 ANP, primary screen; activation, % at 10 µM; 0% at EC30 ANP, 100% saturating ANP; AID 1671463, 2021; 370,000 compounds, 0.14% hits; in the data active means activation above about 40%
NPR2 activator: human GC-B receptor activators, primary screen, HEK293 GC-B cells, cGMP TR-FRET, EC30 CNP | 0% at EC30 CNP, 100% saturating CNP | 370,000 compounds, 0.11% hits | AID 1920062, 2024 | activation, % at 10 µM;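 active means activation at 10 µM reaching about 35% in either raw or pattern-adjusted values, limit read from the data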
MOR ag counter: OPRM1 agonists via beta-arrestin recruitment, confirmation, counter-screen for mouse HTR2A agonist project, cell-based, luminescence, single concentration; shares compounds with m5-HT2A agonist; U2OS OPRM1 beta-arrestin PathHunter; DMSO 0%, DAMGO 9.3 µM 100%; activation, % at 9.3 µM; 2,300 compounds, 5.3% hits; AID 624380, 2012;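 active means mean activation above the mean of DMSO-only wells plus 3 SD, cut at about 0.5% in these data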
HTR2A ag conf: mouse HTR2A agonists, beta-arrestin recruitment, confirmation, cell-based, luminescence, CHO-K1 PathHunter, triplicate; DMSO 0%, 30 µM serotonin 100%; 2,300 compounds, 19% hits; AID 624381, 2012; shares compounds with m5-HT2A agonist; activation, % at 7.6 µM;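 active means mean activation across triplicates above the hit threshold derived in the original primary screen, cut at about 15% in these data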
Of the large screens only hits and unclear results are named; the others gave an inactive call (follow-up assays come after a bar, where shown). Compounds with a hit are over-represented: about 1.8% of the library has one in this group of screens.

C[C@H](O)[C@@H]1CN2CCc3c([nH]c4c(-c5ccc6c(c5)OCO6)cccc34)[C@@H]2C[C@@H]1N(C)C(=O)NC1CCCCC1	none (no result: m5-HT2A agonist, MsrA inhibitor, MsrA act)
COc1ccc(CCNC(=O)c2cc3c(C)nn(-c4ccccc4)c3s2)cc1OC	none (no result: m5-HT2A agonist, MsrA inhibitor, MsrA act)
COC(=O)C(C)Sc1nnc(Cc2cc(=O)[nH]c(=O)[nH]2)n1-c1cc(C)ccc1C (stereo not given)	m5-HT2A agonist 31.4 | MOR ag counter inactive | HTR2A ag conf inactive
COc1ccc(OC)c(S(=O)(=O)N(CC(=O)NC2CCC(C)CC2)c2cc(C)cc(C)c2)c1 (stereo not given)	none (no result: m5-HT2A agonist, MsrA inhibitor, MsrA act)
CCCCC(c1nnnn1CC1CCCO1)N1CCN(c2nc3ccccc3s2)CC1 (stereo not given)	m5-HT2A agonist 16 | MOR ag counter inactive | HTR2A ag conf inactive
COC(=O)[C@]12C[C@H](CC(=O)NCC34CC5CC(CC(C5)C3)C4)C(=O)N(CCc3ccc(OC)c(OC)c3)C1=C[C@H](C1CCCC1)O[C@@H]2C	none (no result: m5-HT2A agonist, MsrA inhibitor, MsrA act)
CCOC(=O)C1(Cc2ccccc2)CCN(Cc2cccc(C#N)c2)CC1	none (no result: m5-HT2A agonist, MsrA inhibitor, MsrA act)
CCOc1ccc(NC(=O)COc2ccc(-n3cnnn3)cc2)cc1	none
O=C(NCc1ccc(Cl)cc1)N1CCN(Cc2ccccc2)CC1	m5-HT2A agonist 35 | MOR ag counter inactive | HTR2A ag conf inactive
COc1ccc(CCNS(=O)(=O)c2c(C)n[nH]c2C)cc1	none (no result: m5-HT2A agonist, MsrA inhibitor, MsrA act)
C=C(C)c1cccc(C(C)(C)NC(=O)Nc2nncs2)c1	none
COc1cc(C(=O)N2CCN(C3CCCCC3)CC2)cc(OC)c1OC	m5-HT2A agonist 15 | MOR ag counter inactive | HTR2A ag conf inactive
COc1ccc(S(=O)(=O)Nc2nc3c(s2)C(=O)CC(C)(C)C3)cc1	none
Oc1ccc(C2CNCc3sccc32)cc1O (stereo not given)	m5-HT2A agonist 48 | MOR ag counter inactive | HTR2A ag conf 151
Cc1cc(C)c(OCC(=O)NCC2COc3ccccc3O2)c(C)c1 (stereo not given)	m5-HT2A agonist 24 | MOR ag counter inactive | HTR2A ag conf 17
COc1ccc(S(=O)(=O)NCc2nc3nc(C)cc(C)n3n2)cc1OC	none
CCCC1CCC2(CC1)CCC2OC(=O)Nc1c(OC)cccc1OC (stereo not given)	none (no result: m5-HT2A agonist, MsrA inhibitor, MsrA act)
COC(=O)Cc1ccc(NC(=S)N2CCN(c3cccc(O)c3)CC2)cc1	m5-HT2A agonist 24 | MOR ag counter inactive | HTR2A ag conf inactive
Cn1c(CSCc2ccccc2Cl)n[nH]c1=S	none
Cc1cc(C)nc(SCC(=O)c2ccc(F)cc2)n1	none
O=S(=O)(NCc1ccc(F)cc1)c1cc(Br)ccc1Br	m5-HT2A agonist 18 | MOR ag counter inactive | HTR2A ag conf inactive
Cc1ccccc1-n1ncc2c1CC(C)(C)CC2NC(=O)C1=CC(=O)CC(C)(C)O1 (stereo not given)	m5-HT2A agonist 32.2 | MOR ag counter inactive | HTR2A ag conf inactive
COc1ccc2nc(SCC(=O)Nc3ccccc3)[nH]c2c1	m5-HT2A agonist 19 | MOR ag counter inactive | HTR2A ag conf inactive
CSc1ccccc1OCc1cc(C(=O)N2CCCC2c2nonc2C)no1 (stereo not given)	none
CC(=O)N1CCc2cc(S(=O)(=O)NC3CCN(C(=O)CCl)CC3)ccc21	none (no result: m5-HT2A agonist, MsrA inhibitor, MsrA act)
O=C(OCc1cn(Cc2cccc(F)c2F)nn1)N1CCOCC1	none (no result: m5-HT2A agonist, MsrA inhibitor, MsrA act)
COc1cc(C)c(S(=O)(=O)NCc2ccc3c(c2)OCO3)cc1C	m5-HT2A agonist 29 | MOR ag counter inactive | HTR2A ag conf inactive
CCOC(=O)c1ccc(NC(=O)COc2ccc(-n3cnnn3)cc2)cc1	m5-HT2A agonist 17 | MOR ag counter inactive | HTR2A ag conf 15
COCC(C)n1c(C)cc(C(=O)COC(=O)c2cnc(Cl)c(Cl)c2)c1C (stereo not given)	m5-HT2A agonist 15.4 | MOR ag counter inactive | HTR2A ag conf inactive
Cc1nn(Cc2c(Cl)cccc2Cl)c(Cl)c1/C=C/C(=O)OCC(=O)NCC(F)(F)F	none
COc1ccc2c(c1)c(=O)oc1cc(OCC(=O)NC3CC3)ccc12	m5-HT2A agonist 15.3 | MOR ag counter inactive | HTR2A ag conf inactive
O=C(O)C(O)C(O)C(O)C(O)C(=O)O (stereo not given) (tested in a mixture with another compound)	m5-HT2A agonist 20 | MOR ag counter inactive | HTR2A ag conf inactive
C(=C\c1ccccc1)/CN1CCN(C(c2nnnn2-c2ccc3c(c2)OCCO3)C2CC2)CC1 (stereo not given)	m5-HT2A agonist 15 | MOR ag counter inactive | HTR2A ag conf 51
C#Cc1cccc(OCC(C)CN2CCC(C(O)(c3ccccc3)c3ccccc3)CC2)c1 (stereo not given)	none (no result: m5-HT2A agonist, MsrA inhibitor, MsrA act)
OCC(CCc1c[nH]c2ccccc12)c1c[nH]c2ccccc12 (stereo not given)	none (no result: m5-HT2A agonist, MsrA act)
Cc1cccc2sc(NNC(=O)c3ccc(S(=O)(=O)N4CC(C)CC(C)C4)cc3)nc12 (stereo not given)	m5-HT2A agonist 15 | MOR ag counter inactive | HTR2A ag conf inactive
O=C(O)C1=CCNCC1	m5-HT2A agonist 18 | MOR ag counter inactive | HTR2A ag conf inactive
CCOc1ccccc1OCC(=O)NCc1ccco1	none
COC(=O)C1=CN(Cc2ccc(OC)c(OC)c2)C=C(C(=O)OC)C1c1ccccc1F	m5-HT2A agonist 17 | MOR ag counter inactive | HTR2A ag conf inactive
Cc1nnsc1C(=O)N1CCCC1(C)C(=O)O (stereo not given)	m5-HT2A agonist 27 | MOR ag counter inactive | HTR2A ag conf inactive
Cc1cc(CNC(=O)c2cccc(OC3CCN(S(=O)(=O)N(C)C)CC3)c2)on1	m5-HT2A agonist 15 | MOR ag counter inactive | HTR2A ag conf inactive
Nc1ccc2c(c1)C(=O)c1ccccc1-2	none
CCOC(=O)C1CCCN(C(=O)COc2ccc(C(C)(C)C)cc2)CC1 (stereo not given)	none
NC(=O)c1cc(S(=O)(=O)N2CCN(c3cccc(Cl)c3)CC2)cs1	m5-HT2A agonist 14.6 | MOR ag counter inactive | HTR2A ag conf inactive
O=C(CC1C(=O)NCCN1Cc1ccccc1C(F)(F)F)NCCn1cccn1 (stereo not given)	m5-HT2A agonist 16 | MOR ag counter inactive | HTR2A ag conf inactive
C[C@]12c3[nH]c4ccccc4c3CCN1C(=O)C(CC(=O)NCc1cccc(C(F)(F)F)c1)C[C@@H]2C(=O)N1CCOCC1 (stereo not given in full)	none
